PubChem BioAssay
Values without a mark were called inactive. For part of these data: Measured potencies and affinities stand elsewhere. Activity calls are given as the source filed them. Unless noted, no rule for the calls is given here.

What was measured:
[1] = antimalarial activity against Dd2 strain (AID 2302;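 active = growth inhibition above 50% at the single 2 µM test dose, taken to imply half-maximal potency below 2 µM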;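 also: 0% = DMSO untreated growth and 100% = chloroquine plus artemisinin killed control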); conditions: P. falciparum Dd2 in RBCs, LDH growth readout, 72 h; at 2 µM; active compounds read high
[2] = HepG2 cytotoxicity, primary screen, cytotoxicity control for P. falciparum antimalarial project, cell-based, ATP luminescence (AID 2303;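 active = inhibition above 50%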;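 also: 0% = DMSO wells and 100% = digitonin-killed cells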); conditions: HepG2 viability, 24-48 h, at 10 µM, active compounds read high
[3] = target: L-lactate dehydrogenase (Plasmodium falciparum (isolate CDC / Honduras)) (UniProt Q27743); experiment: PfLDH activity inhibition – cell lysate, 3D7 strain, counter-screen for P. falciparum growth inhibition project (AID 2304);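 also: 0% = vehicle and 100% = reference inhibitor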; conditions: P. falciparum 3D7 crude extract, LDH APAD/NBT absorbance; at 2 µM; active compounds read high
Sequence of L-lactate dehydrogenase (Plasmodium falciparum (isolate CDC / Honduras)) (Q27743 whole entry, looked up): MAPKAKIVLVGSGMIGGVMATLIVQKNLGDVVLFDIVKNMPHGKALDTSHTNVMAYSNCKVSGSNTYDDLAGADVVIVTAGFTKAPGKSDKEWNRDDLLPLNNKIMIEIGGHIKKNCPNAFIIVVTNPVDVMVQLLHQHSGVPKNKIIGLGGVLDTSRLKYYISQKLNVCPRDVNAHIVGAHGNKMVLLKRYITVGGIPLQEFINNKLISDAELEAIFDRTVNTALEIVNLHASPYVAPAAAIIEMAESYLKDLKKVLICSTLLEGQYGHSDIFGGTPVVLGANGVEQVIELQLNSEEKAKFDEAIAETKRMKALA

[4] = inhibition of 3D7 malaria parasite growth – strain 3D7 (AID 2306);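 also: 0% = DMSO wells and 100% = chloroquine plus artemisinin control wells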; conditions: P. falciparum 3D7 erythrocytic growth, LDH absorbance, 72 h; at 2 µM; active compounds read high
[5] = target: Calcium-dependent protein kinase 1 (Plasmodium falciparum (isolate 3D7)) (UniProt P62344); experiment: PfCDPK1 kinase inhibitors, biochemical, TCAMS library (AID 1159585; cut-off not given, nearly all actives have IC50 up to about 0.98 µM;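 also: inhibitors leave more ATP so luminescence rises with inhibition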); conditions: recombinant PfCDPK1, Kinase-Glo ATP depletion luminescence
Sequence of Calcium-dependent protein kinase 1 (Plasmodium falciparum (isolate 3D7)) (P62344 whole entry, looked up): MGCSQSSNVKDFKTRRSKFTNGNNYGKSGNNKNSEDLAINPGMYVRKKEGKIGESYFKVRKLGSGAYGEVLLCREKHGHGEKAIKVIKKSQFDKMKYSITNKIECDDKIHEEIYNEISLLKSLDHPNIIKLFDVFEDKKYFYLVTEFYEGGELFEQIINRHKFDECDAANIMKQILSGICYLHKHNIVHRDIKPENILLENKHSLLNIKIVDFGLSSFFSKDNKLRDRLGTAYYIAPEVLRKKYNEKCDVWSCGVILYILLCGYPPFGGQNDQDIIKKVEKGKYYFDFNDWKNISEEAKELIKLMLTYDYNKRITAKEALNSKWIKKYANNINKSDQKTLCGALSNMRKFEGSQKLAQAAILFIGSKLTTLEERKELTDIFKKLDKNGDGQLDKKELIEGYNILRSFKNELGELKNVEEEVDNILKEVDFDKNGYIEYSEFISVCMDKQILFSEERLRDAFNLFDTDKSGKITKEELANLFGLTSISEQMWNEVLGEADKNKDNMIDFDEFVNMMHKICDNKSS

[6] = target: Plasmodium falciparum protein kinase 6 (PK6, PF3D7_1337100) (UniProt Q8IDW1); experiment: PfPK6 kinase inhibitors, biochemical, TCAMS library (AID 1159586); conditions: recombinant PfPK6, Kinase-Glo ATP depletion luminescence
Sequence of Plasmodium falciparum protein kinase 6 (PK6, PF3D7_1337100) (Q8IDW1 1-305): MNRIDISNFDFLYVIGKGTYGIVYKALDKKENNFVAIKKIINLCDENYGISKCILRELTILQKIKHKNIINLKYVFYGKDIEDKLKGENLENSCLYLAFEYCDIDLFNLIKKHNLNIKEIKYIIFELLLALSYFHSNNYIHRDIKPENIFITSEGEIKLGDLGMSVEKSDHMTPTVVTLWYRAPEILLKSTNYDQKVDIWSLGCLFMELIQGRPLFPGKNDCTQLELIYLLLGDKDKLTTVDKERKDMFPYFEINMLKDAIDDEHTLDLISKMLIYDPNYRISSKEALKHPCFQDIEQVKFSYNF

[7] = target: Protein kinase 7 (PK7), Plasmodium falciparum 3D7 (PF3D7_0213400) (UniProt Q7YTF7); experiment: inhibition of Plasmodium PK7 catalytic activity – biochemical, TCAMS antimalarial set, Kinase-Glo luminescence (AID 1159587); conditions: recombinant PfPK7, Kinase-Glo ATP depletion luminescence
Sequence of Protein kinase 7 (PK7), Plasmodium falciparum 3D7 (PF3D7_0213400) (Q7YTF7 1-343): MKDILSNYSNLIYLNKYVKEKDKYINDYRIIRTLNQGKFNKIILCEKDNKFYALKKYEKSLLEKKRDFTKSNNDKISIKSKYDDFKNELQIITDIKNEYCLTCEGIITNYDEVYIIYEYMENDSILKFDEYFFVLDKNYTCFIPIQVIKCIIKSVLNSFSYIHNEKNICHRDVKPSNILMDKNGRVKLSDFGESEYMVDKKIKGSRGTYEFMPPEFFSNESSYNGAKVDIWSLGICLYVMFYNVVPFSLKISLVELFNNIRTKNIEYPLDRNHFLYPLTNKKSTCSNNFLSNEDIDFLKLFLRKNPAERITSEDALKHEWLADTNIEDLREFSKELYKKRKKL

[8] = target: Calcium-dependent protein kinase 4 (Plasmodium falciparum (isolate 3D7)) (UniProt Q8IBS5); experiment: PfCDPK4 kinase inhibitors, biochemical, TCAMS library (AID 1159588; cut-off not given, nearly all actives have IC50 up to about 0.91 µM); conditions: recombinant PfCDPK4, Kinase-Glo ATP depletion luminescence
Sequence of Calcium-dependent protein kinase 4 (Plasmodium falciparum (isolate 3D7)) (Q8IBS5 whole entry, looked up): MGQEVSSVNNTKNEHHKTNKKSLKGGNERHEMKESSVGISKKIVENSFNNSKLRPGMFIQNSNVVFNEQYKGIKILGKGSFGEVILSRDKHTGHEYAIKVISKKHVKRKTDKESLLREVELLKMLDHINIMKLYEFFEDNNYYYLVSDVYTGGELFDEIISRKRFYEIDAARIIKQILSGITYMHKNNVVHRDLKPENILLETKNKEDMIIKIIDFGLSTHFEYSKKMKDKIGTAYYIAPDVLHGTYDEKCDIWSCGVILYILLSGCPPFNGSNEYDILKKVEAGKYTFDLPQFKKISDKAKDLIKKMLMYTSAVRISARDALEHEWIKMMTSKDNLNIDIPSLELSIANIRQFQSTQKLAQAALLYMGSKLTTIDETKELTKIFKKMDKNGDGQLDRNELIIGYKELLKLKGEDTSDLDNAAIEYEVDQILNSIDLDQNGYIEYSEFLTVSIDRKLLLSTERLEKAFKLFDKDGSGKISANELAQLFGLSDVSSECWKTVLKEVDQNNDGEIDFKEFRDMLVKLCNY

SMILES | growth inhibition [1] | inhibition [2] | inhibition [3] [%] | growth inhibition [4] | outcome [5] | outcome [6] | outcome [7] | outcome [8]
Cc1cc2c(cc1C(F)(F)F)N(C(=O)Nc1ccc(OCCN(C)C)c(C(F)(F)F)c1)CC2 | 23% | 38% | -2 | 93% (active) | inactive | inactive | inactive | inactive
O=C1NC(C(=O)Nc2ccccc2)C(c2ccccc2)S1 (configuration not stated) | 99% (active) | -4% | -1 | 95% (active) | inactive | inactive | inactive | inactive
O=C(Nc1ccncc1)Nc1ccc2c(c1)CCN(C1CCC1)CC2 | 4% | -1% | 4 | 87% (active) | inactive | inactive | inactive | inactive
CN(C)CCN(C)Cc1ccc(-c2cccc(NC(=O)c3cccc(C#N)c3)c2)cc1 | 11% | 23% | -4 | 94% (active) | inactive | inactive | inactive | inactive
COc1ccc(Nc2nccc(N3CCC(NC(=O)c4cccc(NC(C)=O)c4)C3)n2)cc1 (configuration not stated) | 84% (active) | -3% | -5 | 92% (active) | inactive | inactive | inactive | inactive
CCCc1cc(C(=O)N[C@@H](Cc2ccccc2)[C@H](O)CNC2CCOCC2)c(F)c(N2CCCCS2(=O)=O)c1 | 97% (active) | -6% | -3 | 97% (active) | inactive | inactive | inactive | inactive
CCCCCN1CCC(NS(=O)(=O)c2cccc(C(=O)Nc3ccc(Cl)cc3)c2)CC1 | 29% | 24% | -3 | 88% (active) | inactive | inactive | inactive | inactive
CC=CCON1C(N)=NC(N)=NC1(C)C | 1% | 57% (active) | 5 | 94% (active) | inactive | inactive | inactive | inactive
C[C@@H]1CN(C(c2cccc(O)c2)c2cccc(C(=O)N(C)c3cccc(F)c3)c2)[C@@H](C)CN1C(c1cccc(O)c1)c1cccc(C(=O)N(C)c2cccc(F)c2)c1 (some centres not stated) | 85% (active) | 0% | 0 | 91% (active) | inactive | inactive | inactive | inactive
CN(CCN1CCC(c2c[nH]c3ccccc23)CC1)C(=O)OCCCCCNC(=O)/C=C/c1ccc(Cl)c(Cl)c1 | 44% | 39% | -4 | 95% (active) | inactive | inactive | inactive | inactive
O=C(NCCCCN1CCC(c2ccc(-c3ccco3)cc2)CC1)c1ccc(NC(=O)c2ccc(Cl)cc2)cc1 | 97% (active) | 26% | 6 | 100% (active) | inactive | inactive | inactive | inactive
O=C1C(c2ccccc2)=C(Nc2cccc([N+](=O)[O-])c2)c2ccccc21 | 88% (active) | -3% | 1 | 88% (active) | inactive | inactive | inactive | inactive
CC(=O)NCCCCC1NC2(C(=O)N(Cc3ccc(C(C)(C)C)cc3)c3ccccc32)C2C(=O)N(C3CCCCC3)C(=O)C12 (configuration not stated) | 71% (active) | -2% | -3 | 91% (active) | inactive | inactive | inactive | inactive
COc1ccc2nccc(NCC3(O)CCN(CCc4ccc5c(c4)OCCO5)CC3)c2n1 | 87% (active) | 35% | 3 | 100% (active) | inactive | inactive | inactive | inactive
CCNc1cc(C(=O)N[C@@H](Cc2ccccc2)[C@H](O)CNC2CCCC2)cc(N2CCCC2=O)c1 | 98% (active) | 8% | 2 | 98% (active) | inactive | inactive | inactive | inactive
O=C(O)c1ccc2c(c1)N(C(=O)CNCc1ccc(F)cc1)CC(=O)N2CCCc1ccccc1 | -2% | 1% | 2 | 95% (active) | inactive | inactive | inactive | inactive
CC(C)C[C@@H](/C=N/N1CCNC1=O)NC(=O)[C@H](CC(C)C)NC(=O)c1ccc(OCCN2CCOCC2)cc1 | 89% (active) | 21% | -4 | 97% (active) | inactive | inactive | inactive | inactive
CN(c1ccc2c(c1)nc(NC(=O)C1(c3cc(F)ccc3F)CC1)n2C)c1ccnc(Nc2cccc(CS(C)(=O)=O)c2)n1 | 46% | 42% | 6 | 89% (active) | inactive | inactive | inactive | inactive
O=C(C=Cc1cccs1)Nc1ccc(-c2nc3ccccc3[nH]2)cc1 | 3% | -4% | 4 | 83% (active) | inactive | inactive | inactive | inactive
CC(C)(C)CC(=O)Nc1ccc(Nc2cc(-c3ccncc3)cc3ncc(C(N)=O)cc23)cc1 | 85% (active) | 5% | 7 | 97% (active) | inactive | inactive | inactive | inactive

SMILES | growth inhibition [1] | inhibition [2] | inhibition [3] [%] | growth inhibition [4] | outcome [5] | outcome [6] | outcome [7] | outcome [8]
Nc1nccc2ccc(-c3ccc4nccn4c3)cc12 | 100% (active) | 15% | -2 | 101% (active) | inactive | inactive | inactive | inactive
CC(=O)c1ccc2c(c1)[C@H](NC(=O)c1cccc(Cl)c1Cl)[C@@H](CO)C(C)(C)O2 | 44% | 5% | 4 | 99% (active) | inactive | inactive | inactive | inactive
Cc1cccc2[nH]c(-c3ccc(-c4ccc(CNCC5CCCO5)cc4)cc3)nc12 (configuration not stated) | 81% (active) | 36% | -4 | 101% (active) | inactive | inactive | inactive | inactive
CN(CCCN)CCCNc1ccnc2cc(Cl)ccc12 | -2% | 1% | -10 | 101% (active) | inactive | inactive | inactive | inactive
CC1(C)N=C(N)N=C(N)N1OCC1CCCCC1 | 97% (active) | 67% (active) | 4 | 94% (active) | inactive | inactive | inactive | inactive
Cc1cccc2[nH]c(-c3ccc(-c4ccc(NC(=O)Nc5ccsc5)cc4)cc3)nc12 | 70% (active) | 49% | 5 | 101% (active) | inactive | inactive | inactive | inactive
O=c1c2c([nH]c3cc(Cl)ccc13)CCCC2 | 73% (active) | 33% | 2 | 96% (active) | inactive | inactive | inactive | inactive
O=C(O[C@@H]1CN[C@H](C#Cc2cc3ncnc(Nc4ccc5c(cnn5Cc5cccc(F)c5)c4)c3s2)C1)N1CCCC1 | 56% (active) | 9% | -3 | 86% (active) | inactive | inactive | inactive | inactive
CCNC(=O)Nc1cccc(-c2cccc(-c3nc4c(C)cccc4[nH]3)c2)c1 | 31% | 7% | 4 | 85% (active) | inactive | inactive | inactive | inactive
O=S(=O)(NCCN1CCCC1)c1ccc(-c2ccc(CNC3Cc4ccccc4C3)cc2)cc1F | 75% (active) | 33% | -1 | 101% (active) | inactive | inactive | inactive | inactive
CC(C)N(Cc1ccccc1)C(=O)CN1C(=O)COc2ccc(S(=O)(=O)N3CCCCCC3)cc21 | 99% (active) | -11% | -3 | 99% (active) | inactive | inactive | inactive | inactive
Fc1ccc2nc(-c3ccc(-c4cccc(CN5CCN(CCN6CCOCC6)CC5)c4)cc3)[nH]c2c1 | 100% (active) | 35% | 4 | 101% (active) | inactive | inactive | inactive | inactive
Cc1cccc2[nH]c(-c3ccc(-c4cccc(NC(=O)Nc5ccc(Cl)cc5)c4)s3)nc12 | 52% (active) | 25% | -1 | 102% (active) | inactive | inactive | inactive | inactive
Cc1[nH]c(C)c(-c2ccc(-c3ccc(C(F)F)cc3)nc2)c(=O)c1Cl | 96% (active) | 0% | -2 | 97% (active) | inactive | inactive | inactive | inactive
CC1CCCN(c2ccc(NC(=O)c3cccs3)cc2[N+](=O)[O-])C1 (configuration not stated) | 96% (active) | 14% | -2 | 96% (active) | inactive | inactive | inactive | inactive
COc1cc2nc(SCC(C)C)n(CCCn3ccnc3)c(=N)c2cc1OC | 78% (active) | 15% | -2 | 99% (active) | inactive | inactive | inactive | inactive
COc1cccc(C2CCCN(CCCCNC(=O)c3ccc(NC(=O)c4ccc(Cl)cc4)cc3)C2)c1 (configuration not stated) | 6% | 24% | -2 | 95% (active) | inactive | inactive | inactive | inactive
CCN(CC)C(=NCCCCCCN=C(/N=C(\N)c1ccc(Cl)cc1)N(CC)CC)/N=C(\N)c1ccc(Cl)cc1 | 99% (active) | 1% | 1 | 97% (active) | inactive | inactive | inactive | inactive
O=C(NCC1CCC(C(=O)NC2CCCc3ccccc32)CC1)c1ccc(O)c(-c2ccc(Cl)c(Cl)c2)c1 (configuration not stated) | 86% (active) | -5% | -4 | 93% (active) | inactive | inactive | inactive | inactive
